# Data published in PubChem BioAssay (NCATS).
# Values joined by “and” are separate entries in the source; they are usually repeats but may differ in a detail not shown here. Equal values may be shown once. Values without a mark were called inactive. Results filed as inconclusive are left out. Active and inactive are the calls of the source. Unless noted, calls follow the shape of the dose curve; as a rule, active = well fitted curve in the direction sought with a large enough effect; inconclusive = small, poorly fitted or top-dose-only effect, or another doubt; inactive = no such curve, though single readings can be large; an effect the other way counts as inactive or inconclusive.
# Columns and labels:
# PA-1 = test: Primary qHTS to identify gynecologic anti-cancer compounds using libraries of approved drugs and bioactive compounds (AID 1345084); conditions: Gynecologic cancer cell panel viability, ATPlite luminescence, 48 h; series mostly up to 57.5 µM; also: potency is read from the fitted curve at half-maximal effect; nearly all actives have a fitted effect of over 55% in size
# Summary of the method: (§1)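 Cytotoxicity screen measuring ATP content by luciferase luminescence. Each compound is applied at five concentrations for 48 h at 37 C with 5% CO2.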
# [1] = Drug repurposing screens with cells derived from glioblastoma tumor samples (AID 1345199); conditions: GBM patient neurospheres viability, ATP luminescence, 48 h; also: nearly all actives have a fitted effect of over 40% in size; also: potency is read from the fitted curve at half-maximal effect; as to activity, negative = cell killing: % is scaled to controls: 0 for no effect and ±100 for the full control effect
# Summary of the method: (§2)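 Primary testing used CD133+ neurospheres from four GBM patients, seven concentrations, 48 h exposure and ATP-based viability; confirmation added three slower-growing patient lines.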
# astro = test: as above; conditions: viability, ATP luminescence, 48 h; series mostly up to 45.9 µM
# Summary of the method: as §2
# [2] = qHTS assay to identify inhibitors of the type 1 interferon - major histocompatibility complex class I in skeletal muscle: Counter screen cell viability and HiBit confirmation (AID 1347412); conditions: iHSKM muscle cells + IFN-b, HiBiT or CellTiter-Glo, 24 h; for activity change, negative = inhibition: at 45.9 µM (top of the series); also: potency is read from the fitted curve at half-maximal effect; as to activity change, negative = inhibition: % is scaled to controls: 0 for no effect and ±100 for the full control effect; as to all read-outs here: nearly all actives have a fitted effect of over 60% in size
# Summary of the method: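 After 24 h with human IFN-beta (4 ng/ml) and compound titrations (top 46 uM final, 1:3, 12 points), HLA-B HiBit myoblasts were lysed for either Nano-Glo HiBiT luminescence or CellTiter Glo viability on paired plates.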
# [3] = target: Nuclear receptor subfamily 1 group I member 2 (Rattus norvegicus) (UniProt Q9R1A7); test: qHTS assay for small molecule activators of the rat pregnane X receptor (rPXR) signaling pathway (AID 651751; call rule not given here; also: 0% is about no effect); conditions: rPXR reporter cells, luciferase (One-Glo), 24 h
# Hek293T = test: Primary qHTS to identify gynecologic anti-cancer compounds using libraries of approved drugs and bioactive compounds (AID 1345084); conditions: Gynecologic cancer cell panel viability, ATPlite luminescence, 48 h, control line for the selectivity index; series mostly up to 57.5 µM; also: potency is read from the fitted curve at half-maximal effect; nearly all actives have a fitted effect of over 55% in size
# Summary of the method: as §1
# OV90 = test: as above; conditions: Gynecologic cancer cell panel viability, ATPlite luminescence, 48 h; series mostly up to 57.5 µM
# Summary of the method: as §1
# Tov-21-G = test: as above; conditions: Gynecologic cancer cell panel viability, ATPlite luminescence, 48 h; series mostly up to 57.5 µM
# Summary of the method: as §1
# [4] = qHTS assay for small molecule activators of the human pregnane X receptor (PXR) signaling pathway (AID 720659; call rule not given here; also: 0% is about no effect); conditions: DPX-2 HepG2 CYP3A4-luciferase, 24 h; series mostly up to 92.3 µM
# [5] = at 45.9 µM (top of the series), tumour line B
# [6] = at 45.9 µM (top of the series), tumour line D
# [7] = at 46 µM (top of the series), tumour line A
# [8] = at 46.1 µM (top of the series), tumour line C
# Sequence of Nuclear receptor subfamily 1 group I member 2 (Rattus norvegicus) (Q9R1A7 whole entry, looked up): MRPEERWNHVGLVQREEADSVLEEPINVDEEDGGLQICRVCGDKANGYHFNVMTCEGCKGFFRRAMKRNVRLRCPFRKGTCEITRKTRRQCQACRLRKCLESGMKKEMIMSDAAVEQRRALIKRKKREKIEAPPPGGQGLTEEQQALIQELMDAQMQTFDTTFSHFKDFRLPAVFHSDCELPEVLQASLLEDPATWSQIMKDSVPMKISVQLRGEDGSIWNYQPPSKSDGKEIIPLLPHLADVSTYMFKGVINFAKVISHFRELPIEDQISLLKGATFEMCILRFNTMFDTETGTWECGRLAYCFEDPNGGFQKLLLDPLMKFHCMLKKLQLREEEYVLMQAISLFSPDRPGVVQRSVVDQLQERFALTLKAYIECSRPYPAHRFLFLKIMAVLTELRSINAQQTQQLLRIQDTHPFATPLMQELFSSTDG
structure (smiles),measurement,setting,value
COc1cc2c(cc1OC)CN(CCc1ccc(NC(=O)c3cc(OC)c(OC)cc3NC(=O)c3cnc4ccccc4c3)cc1)CC2,Potency,PA-1,11.2 µM (active)
Cc1cnc(C(=O)O)c[n+]1[O-],"activity, negative = cell killing",[1]; [5],-12.7% and -17.2% and -5.56%
same,"activity, negative = cell killing",[1]; [6],-2.04% and 1.27% and -4.74%
same,"activity, negative = cell killing",[1]; [7],-14.3% and -47.1%
same,"activity, negative = cell killing",[1]; [8],-29.9% and -17.2% and -16.5%
same,Potency,astro,inactive
O=C1C(Cl)=C(NCCN2CCOCC2)C(=O)c2ncccc21,Potency,[2]; HiBiT,5.57 µM (active)
same,Potency,[2]; Viability,5.57 µM (active)
CC(C)(C)C(=O)Oc1ccc2c(c1)nc(NC(=O)c1cccc([N+](=O)[O-])c1)n2CCCO,"activity change, negative = inhibition",[2]; Viability,-3.08%
O=c1c(O)c(-c2ccc(O)cc2)oc2cc(O)cc(O)c12,max response,[3],0.424% and -1.67%
c1ccc2c(-c3cnn4cc(-c5ccc(N6CCNCC6)cc5)cnc34)ccnc2c1,Potency,[2]; HiBiT,7.87 µM (active)
CC1(C)CCC2=C(O1)c1ccccc1C(=O)C2=O,Potency,[2]; HiBiT,22.2 µM (active)
same,Potency,[2]; Viability,24.9 µM (active)
CC1(C)O[C@H]2C[C@@H]3[C@H]4CCC5=CC(=O)C=C[C@]5(C)[C@@]4(F)[C@@H](O)C[C@]3(C)[C@]2(C(=O)CO)O1,"activity, negative = cell killing",[1]; [5],-4.78%
same,"activity, negative = cell killing",[1]; [6],5.68%
same,"activity, negative = cell killing",[1]; [7],-11.2%
same,"activity, negative = cell killing",[1]; [8],3.17%
same,Potency,astro,inactive
CC1=C(/C=C/C(C)=C/C=C/C(C)=C/C(=O)Nc2ccc(O)cc2)C(C)(C)CCC1,Potency,Hek293T,20 µM (active)
same,Potency,OV90,31.6 µM (active)
same,Potency,PA-1,4.47 µM (active)
same,Potency,Tov-21-G,20 µM (active)
same,Potency,astro,11.2 µM (active)
same,outcome,[4],inactive
Oc1ccc(C2CCN(c3ccnc4ccccc34)CC2)cc1O,"activity change, negative = inhibition",[2]; Viability,-0.0528%
